The full data set covers some 7,900 targets. This sample favours those with a hit. About 0.6% of all pairs of compound and target were hits.
What was measured:
Test in all cases: log2 fold change, soluble protein after heating vs DMSO (PISA); higher = thermal stabilisation; K562 cells, 10 uM, 30 min; active = over 0.2 and 3.5 SD of the protein, either way, in both replicates (recomputed)
[1] = compound: CC[C@@H]1C(=O)N(C)c2cnc(Nc3ccc(C(=O)NC4CCN(C)CC4)cc3OC)nc2N1C1CCCC1
How it was run: (§1)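 Soluble protein was quantified by TMTpro 16plex LC-MS/MS after channel sums were equalised. It was obtained as the supernatant after 21,000xg for 90 min from pooled aliquots of K562 cells (2×10^6 cells/mL, 10 μM compound, 30 min) heated for 3 min across 48°C-58°C and extracted in PBS with 0.5% NP-40 at 4°C. Thermal stability values are relative to control samples and come from duplicates. They are given as log2 fold changes.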

volasertib = compound: CC[C@@H]1C(=O)N(C)c2cnc(Nc3ccc(C(=O)N[C@H]4CC[C@H](N5CCN(CC6CC6)CC5)CC4)cc3OC)nc2N1C(C)C [volasertib]
How it was run: as §1

[2] = compound: CC[C@H](C)N1C=C(C2=C(C=C(C=C21)C3=CN=C(C=C3)N4CCNCC4)C(=O)NCC5=C(C=C(NC5=O)C)C)C
How it was run: as §1

epoxomicin = compound: CC[C@H](C)[C@@H](C(=O)N[C@@H]([C@@H](C)O)C(=O)N[C@@H](CC(C)C)C(=O)[C@]1(CO1)C)NC(=O)[C@H]([C@@H](C)CC)N(C)C(=O)C [epoxomicin]
How it was run: as §1

[3] = compound: CCn1c(C(=O)N(C2CC2)C2CC2)cc2c3c(ncn3C)c(Nc3cc(C)n(C)n3)nc21
How it was run: as §1

[4] = compound: CCn1cc(-c2ccnc3[nH]c(-c4cccc(CN(C)C)c4)cc23)c(-c2ccc(NC(=O)N(C)C)cc2)n1
How it was run: as §1

[5] = compound: CN(C)CC(=O)Nc1ccc2[nH]c(=O)c3ccccc3c2c1
How it was run: as §1

rosiglitazone = compound: CN(CCOC1=CC=C(C=C1)C[C@H]2C(=O)NC(=O)S2)C3=CC=CC=N3 (racemic) [rosiglitazone]
How it was run: as §1

[6] = compound: CN1C2=C(C3=C1C(=O)N(N=C3)CC4=CC(=CC=C4)N)SC(=C2)S(=O)C
How it was run: as §1

[7] = compound: CN1CCC(CNc2ccc3ncc(-c4cccc(OC(F)(F)F)c4)n3n2)CC1
How it was run: as §1

saracatinib = compound: CN1CCN(CCOc2cc(OC3CCOCC3)c3c(Nc4c(Cl)ccc5c4OCO5)ncnc3c2)CC1 [saracatinib]
How it was run: as §1

sotrastaurin = compound: CN1CCN(c2nc(C3=C(c4c[nH]c5ccccc45)C(=O)NC3=O)c3ccccc3n2)CC1 [sotrastaurin]
How it was run: as §1

alvocidib = compound: CN1CC[C@H](c2c(O)cc(O)c3c(=O)cc(-c4ccccc4Cl)oc23)[C@H](O)C1 [alvocidib]
How it was run: as §1

Tubastatin A = compound: CN1CCc2c(c3ccccc3n2Cc2ccc(C(=O)NO)cc2)C1 [Tubastatin A]
How it was run: as §1

[8] = compound: CNC(=O)C1=CC=CC=C1NC2=NC(=NC=C2Cl)NC3=C(C=C(C=C3)N4CCOCC4)OC
How it was run: as §1

defactinib = compound: CNC(=O)c1ccc(Nc2ncc(C(F)(F)F)c(NCc3nccnc3N(C)S(C)(=O)=O)n2)cc1 [defactinib]
How it was run: as §1

rucaparib = compound: CNCc1ccc(-c2[nH]c3cc(F)cc4c3c2CCNC4=O)cc1 [rucaparib]
How it was run: as §1

[9] = compound: CNc1nc(-c2ccc3c(N)n[nH]c3c2)cc(N2C[C@@H](C(=O)NC3CCCCC3)CC[C@H]2C)n1
How it was run: as §1

encorafenib = compound: COC(=O)N[C@@H](C)CNc1nccc(-c2cn(C(C)C)nc2-c2cc(Cl)cc(NS(C)(=O)=O)c2F)n1 [encorafenib]
How it was run: as §1

[10] = compound: COC(=O)[C@H](CCSC)NC(=O)C1=C(C=C(C=C1)NC[C@H](CS)N)C2=CC=CC=C2
How it was run: as §1

Measured: log2 fold change

STAT5B (UniProt P51692)
inactive: [1] -0.221 | volasertib -0.333 | [2] 0.36 | epoxomicin 0.004 | [3] -0.037 | [4] 0.052 | [5] 0.105 | rosiglitazone -0.003 | [6] -0.063 | [7] -0.045 | saracatinib -0.231 | sotrastaurin -0.083 | alvocidib -0.023 | Tubastatin A 0.045 | [8] -0.053 | defactinib -0.33 | rucaparib 0.105 | [9] 0.138 | encorafenib 0.073 | [10] -0.052

TJP1 (UniProt Q07157)
Chain of UniProt Q07157 (Q07157 whole entry, looked up): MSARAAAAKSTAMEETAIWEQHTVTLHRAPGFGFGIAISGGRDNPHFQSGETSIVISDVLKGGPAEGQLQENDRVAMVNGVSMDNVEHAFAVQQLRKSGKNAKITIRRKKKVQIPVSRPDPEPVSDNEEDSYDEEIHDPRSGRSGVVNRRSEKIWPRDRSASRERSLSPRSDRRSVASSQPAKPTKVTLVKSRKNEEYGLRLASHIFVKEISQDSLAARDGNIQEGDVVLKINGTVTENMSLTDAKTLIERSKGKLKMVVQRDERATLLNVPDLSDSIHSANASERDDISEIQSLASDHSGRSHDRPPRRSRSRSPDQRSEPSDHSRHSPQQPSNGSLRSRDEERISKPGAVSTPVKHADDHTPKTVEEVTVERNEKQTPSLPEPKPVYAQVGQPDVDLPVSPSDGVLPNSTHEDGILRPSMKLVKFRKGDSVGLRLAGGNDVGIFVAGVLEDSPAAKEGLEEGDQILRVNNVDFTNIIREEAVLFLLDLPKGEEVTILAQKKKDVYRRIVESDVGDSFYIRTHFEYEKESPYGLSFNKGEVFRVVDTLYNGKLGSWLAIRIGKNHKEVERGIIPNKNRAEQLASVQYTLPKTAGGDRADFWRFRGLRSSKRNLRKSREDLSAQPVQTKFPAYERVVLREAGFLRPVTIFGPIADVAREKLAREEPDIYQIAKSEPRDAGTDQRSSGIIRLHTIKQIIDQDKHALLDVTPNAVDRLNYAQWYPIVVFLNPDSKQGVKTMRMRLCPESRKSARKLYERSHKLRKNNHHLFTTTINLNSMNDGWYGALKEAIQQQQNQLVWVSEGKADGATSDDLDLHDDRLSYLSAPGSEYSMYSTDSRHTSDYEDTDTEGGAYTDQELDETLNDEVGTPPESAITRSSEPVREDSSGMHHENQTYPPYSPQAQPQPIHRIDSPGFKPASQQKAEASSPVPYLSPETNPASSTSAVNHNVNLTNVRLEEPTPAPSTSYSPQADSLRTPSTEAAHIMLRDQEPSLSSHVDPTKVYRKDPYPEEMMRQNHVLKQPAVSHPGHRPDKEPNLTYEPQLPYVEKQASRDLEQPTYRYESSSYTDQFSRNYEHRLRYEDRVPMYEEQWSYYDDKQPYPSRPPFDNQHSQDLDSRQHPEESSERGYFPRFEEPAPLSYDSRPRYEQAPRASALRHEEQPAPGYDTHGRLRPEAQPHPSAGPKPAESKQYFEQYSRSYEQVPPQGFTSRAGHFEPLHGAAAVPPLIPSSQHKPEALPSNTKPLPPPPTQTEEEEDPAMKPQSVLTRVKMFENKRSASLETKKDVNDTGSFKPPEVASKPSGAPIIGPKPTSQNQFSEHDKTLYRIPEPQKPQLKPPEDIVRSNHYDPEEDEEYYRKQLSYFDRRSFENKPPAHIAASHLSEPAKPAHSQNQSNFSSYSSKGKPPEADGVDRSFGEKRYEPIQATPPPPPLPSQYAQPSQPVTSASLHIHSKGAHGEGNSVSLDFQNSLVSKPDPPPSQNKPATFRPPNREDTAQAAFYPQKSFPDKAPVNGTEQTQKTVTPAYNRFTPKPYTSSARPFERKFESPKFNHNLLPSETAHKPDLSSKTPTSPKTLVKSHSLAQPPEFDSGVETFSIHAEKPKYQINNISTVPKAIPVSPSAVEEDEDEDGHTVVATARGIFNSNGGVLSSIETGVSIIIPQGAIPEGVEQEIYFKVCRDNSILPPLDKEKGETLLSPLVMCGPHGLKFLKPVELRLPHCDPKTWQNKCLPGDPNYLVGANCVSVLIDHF
inactive: [1] -0.023 | volasertib -0.166 | [2] 0.022 | epoxomicin 0.007 | [3] -0.023 | [4] -0.052 | [5] 0.012 | rosiglitazone 0.019 | [6] 0 | [7] -0.071 | saracatinib -0.049 | sotrastaurin -0.064 | alvocidib -0.114 | Tubastatin A 0.045 | [8] -0.099 | defactinib -0.16 | rucaparib 0.018 | [9] 0.003 | encorafenib 0.029 | [10] -0.056

SNX6 (UniProt Q9UNH7)
Chain of UniProt Q9UNH7 (Q9UNH7 whole entry, looked up): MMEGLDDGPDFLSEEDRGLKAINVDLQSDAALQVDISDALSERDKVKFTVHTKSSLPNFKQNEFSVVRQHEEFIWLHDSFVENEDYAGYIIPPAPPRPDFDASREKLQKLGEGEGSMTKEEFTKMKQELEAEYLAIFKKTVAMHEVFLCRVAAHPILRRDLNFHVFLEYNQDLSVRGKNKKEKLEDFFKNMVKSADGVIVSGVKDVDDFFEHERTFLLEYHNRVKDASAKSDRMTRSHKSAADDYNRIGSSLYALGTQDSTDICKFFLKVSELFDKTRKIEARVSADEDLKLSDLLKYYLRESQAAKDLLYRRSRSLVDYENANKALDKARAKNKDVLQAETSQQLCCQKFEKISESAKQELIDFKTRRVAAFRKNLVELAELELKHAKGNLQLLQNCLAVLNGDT
active: [7] -0.77
inactive: [1] -0.142 | volasertib -0.047 | [2] 0.117 | epoxomicin 0.015 | [3] -0.141 | [4] -0.131 | [5] 0.005 | rosiglitazone 0.08 | [6] 0.016 | saracatinib -0.018 | sotrastaurin 0.026 | alvocidib -0.112 | Tubastatin A -0.051 | [8] -0.125 | defactinib -0.054 | rucaparib -0.016 | [9] 0.041 | encorafenib 0.042 | [10] -0.009

THYN1 (UniProt Q9P016)
Chain of UniProt Q9P016 (Q9P016 whole entry, looked up): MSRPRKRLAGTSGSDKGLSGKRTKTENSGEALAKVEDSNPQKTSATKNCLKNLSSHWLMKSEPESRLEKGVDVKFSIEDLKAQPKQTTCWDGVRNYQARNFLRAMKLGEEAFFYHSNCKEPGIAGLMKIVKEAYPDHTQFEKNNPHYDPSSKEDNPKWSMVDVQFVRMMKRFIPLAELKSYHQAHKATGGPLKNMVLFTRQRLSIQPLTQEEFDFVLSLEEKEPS
inactive: [1] 0.059 | volasertib 0.09 | [2] 0.048 | epoxomicin 0.016 | [3] 0.072 | [4] -0.04 | [5] -0.004 | rosiglitazone 0.001 | [6] -0.09 | [7] 0.09 | saracatinib -0.062 | sotrastaurin -0.022 | alvocidib -0.008 | Tubastatin A -0.006 | [8] 0.079 | defactinib -0.002 | rucaparib 0.029 | [9] 0.072 | encorafenib 0 | [10] -0.029

SMPD4 isoform 4 (UniProt Q9NXE4)
Chain of UniProt Q9NXE4 (Q9NXE4 whole entry, looked up): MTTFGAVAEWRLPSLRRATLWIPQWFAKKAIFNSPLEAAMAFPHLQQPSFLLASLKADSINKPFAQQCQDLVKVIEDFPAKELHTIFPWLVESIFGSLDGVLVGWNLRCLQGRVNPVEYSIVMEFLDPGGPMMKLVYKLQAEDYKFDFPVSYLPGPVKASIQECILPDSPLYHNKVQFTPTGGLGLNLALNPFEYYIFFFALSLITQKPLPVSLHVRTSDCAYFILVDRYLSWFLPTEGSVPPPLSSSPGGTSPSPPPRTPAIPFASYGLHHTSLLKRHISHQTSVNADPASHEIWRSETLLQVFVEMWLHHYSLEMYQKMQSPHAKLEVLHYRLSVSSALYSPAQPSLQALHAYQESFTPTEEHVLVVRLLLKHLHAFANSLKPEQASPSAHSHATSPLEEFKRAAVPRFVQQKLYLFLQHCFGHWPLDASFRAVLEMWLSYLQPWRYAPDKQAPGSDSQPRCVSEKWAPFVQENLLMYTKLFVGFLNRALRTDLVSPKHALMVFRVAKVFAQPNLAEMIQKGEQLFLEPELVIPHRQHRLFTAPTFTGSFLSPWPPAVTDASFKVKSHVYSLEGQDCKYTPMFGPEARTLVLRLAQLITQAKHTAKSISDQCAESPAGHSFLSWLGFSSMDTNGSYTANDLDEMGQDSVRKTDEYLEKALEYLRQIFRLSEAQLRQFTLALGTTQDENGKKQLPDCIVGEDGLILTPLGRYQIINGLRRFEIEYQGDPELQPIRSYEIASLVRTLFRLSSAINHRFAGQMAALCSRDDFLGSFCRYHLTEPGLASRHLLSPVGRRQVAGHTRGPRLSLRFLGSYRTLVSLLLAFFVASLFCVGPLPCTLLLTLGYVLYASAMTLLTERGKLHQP
inactive: [1] -0.067 | volasertib -0.076 | [2] 0.068 | epoxomicin -0.008 | [3] -0.049 | [4] -0.081 | [5] 0.036 | rosiglitazone 0.075 | [6] -0.075 | saracatinib 0.154 | sotrastaurin -0.082 | alvocidib -0.174 | Tubastatin A 0.007 | [8] -0.041 | defactinib -0.056 | rucaparib 0.043 | [9] -0.071 | encorafenib -0.081 | [10] 0
active: [7] -0.32

SP1 (UniProt P08047)
inactive: [1] 0.047 | volasertib 0.102 | [2] 0 | epoxomicin -0.032 | [3] 0.007 | [4] -0.003 | [5] -0.042 | rosiglitazone -0.005 | [6] 0.006 | [7] -0.063 | saracatinib 0.022 | sotrastaurin 0.016 | alvocidib 0.023 | Tubastatin A -0.054 | [8] -0.015 | defactinib 0.01 | rucaparib 0.066 | [9] -0.023 | encorafenib -0.019 | [10] 0.025

SSX2 (UniProt Q16385)
Chain of UniProt Q16385 (Q16385 whole entry, looked up): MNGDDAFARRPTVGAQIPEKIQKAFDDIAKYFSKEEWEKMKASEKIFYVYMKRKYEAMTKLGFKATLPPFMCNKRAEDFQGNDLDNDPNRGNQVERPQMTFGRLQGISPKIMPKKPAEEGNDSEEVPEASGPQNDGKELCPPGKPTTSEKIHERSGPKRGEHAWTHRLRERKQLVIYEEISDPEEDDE
inactive: [1] -0.046 | volasertib -0.102 | [2] 0.071 | epoxomicin 0.131 | [3] 0.007 | [4] -0.036 | [5] 0.007 | rosiglitazone 0.045 | [6] -0.06 | [7] 0.021 | saracatinib 0.017 | sotrastaurin -0.028 | alvocidib 0.024 | Tubastatin A 0.062 | [8] 0.066 | defactinib -0.114 | rucaparib 0.025 | [9] -0.078 | encorafenib 0.021 | [10] -0.012

SYMPK (UniProt Q92797)
inactive: [1] -0.341 | [2] -0.289 | epoxomicin 0.073 | [3] -0.036 | [4] -0.026 | [5] 0.123 | rosiglitazone 0.13 | [6] 0.076 | [7] -0.141 | saracatinib -0.058 | sotrastaurin -0.205 | alvocidib -0.2 | Tubastatin A 0.258 | [8] 0.008 | defactinib -0.245 | rucaparib 0.09 | [9] 0.007 | encorafenib 0.079 | [10] -0.022
active: volasertib -0.5

SLC4A2 (UniProt P04920)
inactive: [1] 0.039 | volasertib -0.071 | [2] -0.044 | epoxomicin 0.029 | [3] -0.021 | [4] -0.028 | [5] 0.022 | rosiglitazone 0.066 | [6] 0.035 | [7] -0.018 | saracatinib 0.003 | sotrastaurin -0.029 | alvocidib -0.174 | Tubastatin A 0.066 | [8] -0.006 | defactinib 0.028 | rucaparib 0.064 | [9] 0.008 | encorafenib 0.085 | [10] -0.067

SMAP (UniProt O00193)
Chain of UniProt O00193 (O00193 whole entry, looked up): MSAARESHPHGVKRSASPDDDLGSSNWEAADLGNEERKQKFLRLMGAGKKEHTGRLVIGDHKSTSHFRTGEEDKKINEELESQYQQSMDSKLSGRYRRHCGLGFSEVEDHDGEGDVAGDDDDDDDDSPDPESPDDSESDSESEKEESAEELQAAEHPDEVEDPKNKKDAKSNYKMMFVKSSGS
inactive: [1] -0.024 | volasertib 0.023 | [2] -0.043 | epoxomicin 0.06 | [3] -0.02 | [4] 0.014 | [5] -0.011 | rosiglitazone -0.038 | [6] -0.088 | [7] -0.045 | saracatinib -0.035 | sotrastaurin 0.016 | alvocidib -0.015 | Tubastatin A 0.016 | [8] -0.069 | defactinib -0.001 | rucaparib -0.064 | [9] 0.009 | encorafenib -0.054 | [10] 0.013

STARD9 (UniProt Q9P2P6)
active: [6] 0.507
inactive: [1] -0.024 | volasertib 0.238 | [2] -0.029 | epoxomicin 0.022 | [3] 0.064 | [4] 0.008 | [5] 0.075 | rosiglitazone 0.015 | [7] -0.098 | saracatinib 0.051 | sotrastaurin -0.316 | alvocidib -0.337 | Tubastatin A 0.122 | [8] -0.344 | defactinib 0.144 | rucaparib -0.005 | [9] 0.103 | encorafenib 0.048 | [10] -0.03

SRP72 (UniProt O76094)
inactive: [1] -0.093 | volasertib -0.518 | [2] 0.119 | epoxomicin 0.001 | [3] -0.104 | [4] -0.034 | [5] 0.03 | rosiglitazone 0.047 | [6] 0.119 | [7] -0.168 | saracatinib -0.102 | sotrastaurin -0.181 | alvocidib 0.069 | Tubastatin A 0.119 | [8] 0.04 | defactinib -0.035 | rucaparib 0.184 | [9] 0.055 | encorafenib 0.155 | [10] -0.134

TERF2IP (UniProt Q9NYB0)
Chain of UniProt Q9NYB0 (Q9NYB0 whole entry, looked up): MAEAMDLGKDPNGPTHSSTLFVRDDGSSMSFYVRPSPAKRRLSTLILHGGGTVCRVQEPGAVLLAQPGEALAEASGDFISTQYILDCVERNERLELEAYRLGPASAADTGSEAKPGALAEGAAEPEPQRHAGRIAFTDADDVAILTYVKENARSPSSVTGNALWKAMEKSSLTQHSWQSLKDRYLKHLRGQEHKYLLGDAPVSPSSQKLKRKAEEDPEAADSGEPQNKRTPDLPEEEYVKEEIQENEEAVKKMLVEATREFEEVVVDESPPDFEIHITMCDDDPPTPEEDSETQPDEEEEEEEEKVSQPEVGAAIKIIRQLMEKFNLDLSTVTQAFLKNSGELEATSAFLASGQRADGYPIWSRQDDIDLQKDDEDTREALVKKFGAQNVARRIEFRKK
inactive: [1] -0.038 | volasertib -0.205 | [2] 0.001 | epoxomicin 0.081 | [3] 0.02 | [4] 0.01 | [5] 0.045 | rosiglitazone 0.016 | [6] 0.026 | [7] -0.039 | saracatinib 0.038 | sotrastaurin -0.065 | alvocidib -0.106 | Tubastatin A 0.128 | [8] 0.008 | defactinib -0.195 | rucaparib -0.052 | [9] -0.016 | encorafenib -0.011 | [10] -0.007

TECR (UniProt Q9NZ01)
Chain of UniProt Q9NZ01 (Q9NZ01 whole entry, looked up): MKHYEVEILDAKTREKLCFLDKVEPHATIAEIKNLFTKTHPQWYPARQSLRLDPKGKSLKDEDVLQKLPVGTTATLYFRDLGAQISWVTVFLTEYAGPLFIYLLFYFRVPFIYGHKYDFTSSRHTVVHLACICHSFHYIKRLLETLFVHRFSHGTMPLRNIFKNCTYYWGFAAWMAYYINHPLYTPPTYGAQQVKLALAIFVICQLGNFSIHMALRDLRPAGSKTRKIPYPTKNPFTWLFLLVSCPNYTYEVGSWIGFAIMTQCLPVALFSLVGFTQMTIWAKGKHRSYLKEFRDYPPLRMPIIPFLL
inactive: [1] -0.116 | [2] 0.015 | epoxomicin 0.026 | [3] 0.021 | [4] -0.085 | [5] 0.042 | rosiglitazone 0.043 | [6] -0.063 | saracatinib -0.018 | sotrastaurin -0.007 | alvocidib -0.02 | Tubastatin A -0.035 | [8] -0.07 | defactinib -0.022 | rucaparib 0.03 | [9] -0.017 | encorafenib 0.045 | [10] -0.028
active: volasertib -0.24 | [7] -0.347

SUPT5H (UniProt O00267)
inactive: [1] -0.018 | [2] 0.084 | epoxomicin 0.062 | [3] -0.054 | [4] -0.065 | [5] 0.056 | rosiglitazone 0.057 | [6] -0.056 | [7] -0.117 | saracatinib -0.01 | sotrastaurin -0.021 | alvocidib -0.075 | Tubastatin A 0.007 | [8] -0.004 | defactinib -0.126 | rucaparib -0.062 | [9] 0.039 | encorafenib 0.076 | [10] -0.017
active: volasertib -0.224

TBC1D23 (UniProt Q9NUY8)
Chain of UniProt Q9NUY8 (Q9NUY8 whole entry, looked up): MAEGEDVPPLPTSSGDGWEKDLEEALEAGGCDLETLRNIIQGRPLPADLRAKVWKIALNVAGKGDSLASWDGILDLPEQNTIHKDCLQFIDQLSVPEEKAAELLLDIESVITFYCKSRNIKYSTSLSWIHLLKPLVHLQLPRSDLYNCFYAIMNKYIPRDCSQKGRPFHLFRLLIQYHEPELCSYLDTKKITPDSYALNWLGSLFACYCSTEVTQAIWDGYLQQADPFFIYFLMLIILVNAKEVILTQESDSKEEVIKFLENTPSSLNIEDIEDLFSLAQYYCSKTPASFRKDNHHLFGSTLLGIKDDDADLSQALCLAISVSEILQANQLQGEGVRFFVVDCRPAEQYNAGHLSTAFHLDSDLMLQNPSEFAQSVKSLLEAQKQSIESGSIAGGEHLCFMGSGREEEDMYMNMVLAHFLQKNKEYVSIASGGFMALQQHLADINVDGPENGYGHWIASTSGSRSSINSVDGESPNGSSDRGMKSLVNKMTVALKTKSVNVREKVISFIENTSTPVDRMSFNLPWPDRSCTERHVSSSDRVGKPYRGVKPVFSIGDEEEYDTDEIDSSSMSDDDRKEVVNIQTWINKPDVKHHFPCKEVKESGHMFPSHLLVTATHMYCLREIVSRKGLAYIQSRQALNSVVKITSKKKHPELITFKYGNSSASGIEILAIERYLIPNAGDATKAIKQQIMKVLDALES
active: [7] -0.651
inactive: [1] -0.228 | volasertib -0.261 | [2] 0.008 | epoxomicin 0.049 | [3] -0.05 | [4] -0.069 | [5] 0.025 | rosiglitazone 0.042 | [6] 0.043 | saracatinib -0.023 | sotrastaurin -0.073 | alvocidib -0.053 | Tubastatin A 0.043 | [8] -0.027 | defactinib -0.109 | rucaparib -0.038 | [9] -0.074 | encorafenib 0.079 | [10] -0.047
